Six compounds from PubChem BioAssay (NCATS) can be followed below.

Values joined by “and” are separate entries in the source; they are usually repeats but may differ in a detail not shown here. Equal values may be shown once. Results filed as inconclusive are left out. Active and inactive are the calls of the source. Unless noted, calls come from the whole dose curve.

Assay [1] can be described thus: qHTS assay for small molecule agonists of retinoid X receptor alpha signaling (AID 588544).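 For activation: 0% = DMSO basal wells and 100% = reference agonist.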 The conditions noted are these: HEK293T RXRa-UAS-bla, beta-lactamase reporter, 18 h; 530 nm emission. (In general: In qHTS, concentration-response curves come from the screen itself.)
In assay [2] the target is Retinoic acid receptor RXR-alpha (Homo sapiens) (UniProt P19793). Described as above. As to conditions: HEK293T RXRa-UAS-bla, beta-lactamase reporter, 18 h; series mostly up to 76.7 µM.
Chain of Retinoic acid receptor RXR-alpha (Homo sapiens) (P19793 whole entry, looked up): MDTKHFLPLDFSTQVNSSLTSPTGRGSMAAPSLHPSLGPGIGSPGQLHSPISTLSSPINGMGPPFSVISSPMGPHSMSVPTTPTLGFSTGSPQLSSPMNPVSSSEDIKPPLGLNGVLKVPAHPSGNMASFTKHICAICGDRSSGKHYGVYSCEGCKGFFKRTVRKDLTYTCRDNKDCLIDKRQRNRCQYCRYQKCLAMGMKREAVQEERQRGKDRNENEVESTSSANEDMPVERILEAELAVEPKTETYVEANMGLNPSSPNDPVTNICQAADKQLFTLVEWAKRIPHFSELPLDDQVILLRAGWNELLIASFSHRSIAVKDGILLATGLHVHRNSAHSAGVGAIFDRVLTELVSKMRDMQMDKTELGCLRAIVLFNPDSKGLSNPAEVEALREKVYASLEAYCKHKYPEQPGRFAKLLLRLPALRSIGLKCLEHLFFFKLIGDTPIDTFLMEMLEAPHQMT
For assay [3], the target named is Thyroid hormone receptor beta (Homo sapiens) (UniProt P10828). As to the kind of experiment: qHTS assay for small molecule agonists of thyroid hormone receptor beta signaling (AID 588545).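 Note: 0% = DMSO only and 100% = 10 nM T3.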 The conditions noted are these: TR-UAS-bla GripTite HEK 293, beta-lactamase ratio, agonist mode, 18 h, percent of T3 response, DMSO as zero; series mostly up to 76.7 µM. In a few lines:
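Stimulation of a TR-driven beta-lactamase reporter was quantified in GripTite HEK 293 cells. Compound series ran for 18 hrs; curves were normalized to T3 and DMSO controls and fitted to yield EC50.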

Assay [4] can be described thus: qHTS assay for small molecule antagonists of retinoid X receptor alpha signaling (AID 588546; active = well fitted inhibition curve with a large enough effect in the signal ratio, with a control signal flat, not every such curve was filed as active; the % refers to the signal ratio;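 note: cells stimulated with 9-cis-retinoic acid as agonist; % is set by controls: 0 for no effect and ±100 for the full control effect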). The conditions noted are these: HEK293T RXRa-UAS-bla, beta-lactamase ratio, antagonist mode; measured here: W530 green channel, cytotoxicity proxy. Summed up:
(§1)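 Beta-lactamase reporter inhibition, read as CCF4 fluorescence ratio (ex 405, em 460/530 nm) after 2 h at RT. HEK293T UAS-bla cells, 2500/well, were stimulated with 9-cis-RA at 500 or 100 nM final alongside test compound for 18 h at 37 C.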

For assay [5], the target named is Retinoic acid receptor RXR-alpha (Homo sapiens) (UniProt P19793). The description is as above. The conditions noted are these: HEK293T RXRa-UAS-bla, beta-lactamase ratio, antagonist mode. Summed up:
as §1

In assay [6] the target is Thyroid hormone receptor beta (Homo sapiens) (UniProt P10828). As to the kind of experiment: qHTS assay for small molecule antagonists of thyroid hormone receptor beta signaling (AID 588547; active = well fitted inhibition curve with a large enough effect in the signal ratio, with a control signal flat, not every such curve was filed as active; the % refers to the signal ratio;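 note: cells stimulated with 0.4 nM T3 agonist during compound exposure; % is set by controls: 0 for no effect and ±100 for the full control effect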). As to conditions: TR-UAS-bla HEK293, beta-lactamase ratio, antagonist mode, 18 h. Summed up:
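TR-UAS-bla GripTite HEK293 cells in 2% charcoal/dextran FBS medium were preincubated 4 h at 37 C, given compound (0.59 nM to 92 uM) plus 0.4 nM T3 (final) for 18 h, then CCF4 for 2 h at RT; Hill fit gave IC50.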

Assay [7] addresses Voltage-gated inwardly rectifying potassium channel KCNH2 (Homo sapiens) (UniProt Q12809). As to the kind of experiment: qHTS Assay for Small Molecule Inhibitors of the Human hERG Channel Activity (AID 588834; active = well fitted curve in the direction sought with a large enough effect; an effect the other way counts as inactive or inconclusive;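 note: top concentration of the series differs between compounds; % is set by controls: 0 for no effect and ±100 for the full control effect; lower thallium flux fluorescence means stronger hERG block; nearly all actives have a fitted effect of over 50% in size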). The conditions noted are these: U2OS BacMam hERG, FluxOR thallium flux fluorescence; series mostly up to 92.2 µM. In a few lines: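 U2OS cells transduced with hERG via BacMam (MOI ~100), plated 2000/well, loaded with FluxOR thallium dye, compound ~10 min, then stimulation buffer; fluorescence decrease read kinetically; AC50 from Hill fits.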

Assay [8] in a line: qHTS assay for small molecule agonists of the antioxidant response element (ARE) signaling pathway (AID 651741; active = well fitted activation curve with a large enough effect in the signal ratio; the % refers to the signal ratio; note: potency is the fitted concentration of half-maximal effect; for activation: % of control where 0% means no effect). The conditions noted are these: HepG2 ARE-bla reporter, beta-lactamase FRET ratio, 16 h; series mostly up to 96 µM. In a few lines: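 Compounds in DMSO are pinned onto HepG2 ARE-bla cells (2,000/well) that were preincubated 5 h; plates stay 16 h at 37 C, then beta-lactamase activity is detected with LiveBLAzer B/G substrate by fluorescence.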

A short description of assay [9]: qHTS assay for small molecule activators of the p53 signaling pathway (AID 651743; active = well fitted activation curve with a large enough effect in the signal ratio, not every such curve was filed as active; the % refers to the signal ratio; note: % of control where 0% means no effect). The conditions noted are these: HCT-116 p53RE-bla, beta-lactamase FRET ratio, 16 h; stronger effect = higher value. In a few lines: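 Cell-based beta-lactamase reporter (p53 response elements, HCT-116 background). After a 5-hour preincubation, cells received compound for 16 hours at 37 C; substrate development ran 2 hours at room temperature.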

The nature of assay [10]: qHTS assay for small molecule activators of the nuclear factor-kappa B (NF-kB) signaling pathway (AID 651749; active = well fitted activation curve with a large enough effect in the signal ratio; the % refers to the signal ratio; note: % of control where 0% means no effect). As to conditions: NF-kB-bla ME-180 cells, beta-lactamase FRET ratio, 16 h; stronger effect = higher value. Summed up:
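Screening used 2,000 ME-180 reporter cells per well exposed to pinned compound (23 nL) or DMSO; after 16 hr at 37C, beta-lactamase expression under NF-kB control was assessed through FRET.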

A short description of assay [11]: qHTS assay for small molecule disruptors of the mitochondrial membrane potential - 1 hr assay (AID 651754). Note: % is set by controls: 0 for no effect and ±100 for the full control effect; nearly all actives have a fitted effect of over 35% in size. As to conditions: series mostly up to 92.2 µM. In a few lines: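 HepG2, 2,000 cells/well, overnight attachment; cpd or DMSO 1 hr, 37C/5% CO2; Mito-MPS dye 30 min, 37C; fluorescence monomer (490/535) and aggregate (540/590).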
A short description of assay [12]: qHTS assay for small molecule disruptors of the mitochondrial membrane potential - 5 hr assay (AID 651755). Note: nearly all actives have a fitted effect of over 40% in size. Note: potency is the fitted concentration of half-maximal effect. The conditions noted are these: JC-1-type ratio dye; series mostly up to 92.2 µM. Summed up:
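HepG2 cells, attached overnight at 37C, were exposed to compound or DMSO for 5 hr at 37C, 5% CO2. Mito-MPS dye was then added for 30 min, and fluorescence read at 490/535 nm (monomers) and 540/590 nm (aggregates).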

The target in assay [13] is Tumor necrosis factor (Homo sapiens) (UniProt P01375). As to the kind of experiment: qHTS assay to identify small molecules that stimulate Tumor Necrosis Factor-alpha (TNF-alpha) secretion (AID 651757; active = well fitted curve in the direction sought with a large enough effect in the signal ratio; the % refers to the signal ratio; note: 0% is about no effect). As to conditions: Human cells, HTRF 665/615 ratio; series mostly up to 92.2 µM. Summed up: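 Read-out is HTRF, a TR-FRET sandwich of cryptate- and XL665-labeled anti-TNF-alpha antibodies detecting cytokine secreted by THP-1 cells. Cells had been incubated with test compounds at 37 C for 17 hrs beforehand.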
Chain of Tumor necrosis factor (Homo sapiens) (P01375 whole entry, looked up): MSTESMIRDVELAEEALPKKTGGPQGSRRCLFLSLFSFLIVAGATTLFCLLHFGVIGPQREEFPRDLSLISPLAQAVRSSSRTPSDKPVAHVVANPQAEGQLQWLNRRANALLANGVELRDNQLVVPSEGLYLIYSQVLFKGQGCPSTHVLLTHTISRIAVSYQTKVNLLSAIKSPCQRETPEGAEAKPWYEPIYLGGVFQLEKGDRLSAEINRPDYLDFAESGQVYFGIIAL

Assay [14] is described as follows: qHTS assay to identify small molecules that stimulate interleukin-8 (IL-8) secretion (AID 651758; active = well fitted activation curve with a large enough effect in the signal ratio; the % refers to the signal ratio; note: 0% is about no effect). As to conditions: HTRF ratio (665/615); series mostly up to 92.2 µM. In a few lines:
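THP-1, 2000 cells/well; cpd 16 h, 37 C; add cryptate + XL665 anti-IL-8 Abs; RT 1-3 h; TR-FRET read.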

Assay [15] can be described thus: qHTS assay for environmental chemicals that activate the Aryl hydrocarbon Receptor (AhR) signaling pathway (AID 651777; active = well fitted curve in the direction sought with a large enough effect; an effect the other way counts as inactive or inconclusive; note: % of control where 0% means no effect; nearly all actives have a fitted effect of over 15% in size). As to conditions: 1A2-DRE human hepatoma cells, luciferase, 24 h; activation: stronger effect = higher value. Summed up:
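Human hepatoma 1A2-DRE cells stably carrying a DRE/CYP1A2 promoter–luciferase reporter, 1,200 cells/well, exposed to compound 24 hr at 37 C. Luciferase read by One-Glo luminescence after 30 min at room temperature; increased signal marks AhR activation.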

The target of assay [16] is Peroxisome proliferator-activated receptor alpha (Homo sapiens) (UniProt Q07869). As to the kind of experiment: qHTS assay for small molecule agonists of the peroxisome proliferator-activated receptor alpha (PPARalpha) signaling pathway (AID 651778; active = well fitted curve in the direction sought with a large enough effect; an effect the other way counts as inactive or inconclusive; note: % of control where 0% means no effect). The conditions noted are these: PathHunter PPARalpha complementation, chemiluminescence, 6 h; stronger effect = higher value. Summed up: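 Cells plated at 2,000/well and held overnight at 37 C, 5% CO2, then compound added by pin tool for 6 hr; after PathHunter detection reagent and 60 min at room temperature, chemiluminescence from enzyme complementation was read.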
Chain of Peroxisome proliferator-activated receptor alpha (Homo sapiens) (Q07869 whole entry, looked up): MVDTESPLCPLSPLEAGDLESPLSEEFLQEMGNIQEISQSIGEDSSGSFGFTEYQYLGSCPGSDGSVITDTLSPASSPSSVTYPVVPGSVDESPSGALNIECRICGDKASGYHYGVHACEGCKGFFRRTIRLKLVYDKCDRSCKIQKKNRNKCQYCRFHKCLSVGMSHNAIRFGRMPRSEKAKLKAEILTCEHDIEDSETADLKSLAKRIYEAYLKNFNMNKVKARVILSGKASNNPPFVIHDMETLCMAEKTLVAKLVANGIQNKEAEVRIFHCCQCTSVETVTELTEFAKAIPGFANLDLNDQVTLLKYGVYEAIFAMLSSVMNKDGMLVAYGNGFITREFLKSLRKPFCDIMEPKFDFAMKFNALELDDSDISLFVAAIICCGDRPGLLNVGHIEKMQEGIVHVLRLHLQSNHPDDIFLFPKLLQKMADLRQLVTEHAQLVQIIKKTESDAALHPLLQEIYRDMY

The target in assay [17] is Nuclear receptor ROR-gamma (Homo sapiens) (UniProt P51449). As to the kind of experiment: qHTS assay for small molecule antagonists of the retinoid-related orphan receptor gamma (ROR-gamma) signaling pathway (AID 651802; active = well fitted curve in the direction sought with a large enough effect; an effect the other way counts as inactive or inconclusive;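 note: luciferase reporter luminescence driven by ROR response element; % is set by controls: 0 for no effect and ±100 for the full control effect; nearly all actives have a fitted effect of over 60% in size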). The conditions noted are these: ROR-gamma antagonist cell reporter assay; series mostly up to 92.2 µM. In a few lines:
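CHO, TET-inducible ROR + RORE-LUC reporter, 1536-well qHTS. Compound pinned, doxycycline added, 16hr 37C/5% CO2. ONE-Glo, 30 min RT, luminescence; signal drop scored as antagonism.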

Assay [18] is described as follows: qHTS assay for small molecule agonists of the antioxidant response element (ARE) signaling pathway measured by Nrf2-dependant transcriptional activity (AID 720636; active = well fitted curve in the direction sought with a large enough effect in the repeat runs; an effect the other way counts as inactive or inconclusive; note: % of control where 0% means no effect). The conditions noted are these: ARE-luc HepG2, Nrf2 luciferase reporter, 16 h; series mostly up to 92.4 µM. Summed up:
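ARE-luc HepG2 cells carrying an Nrf2-responsive luciferase reporter, in medium with 1% dialyzed FBS, exposed to compound for 16 hr at 37 C, 5% CO2. Luminescence read 30 min after ONE-Glo addition.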

Assay [19] can be described thus: qHTS assay for small molecule antagonists of the retinoid-related orphan receptor gamma (ROR-gamma) signaling pathway - cell viability counter screen (AID 720652; active = well fitted curve in the direction sought with a large enough effect in the repeat runs; an effect the other way counts as inactive or inconclusive;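 note: compound exposure lasted 16 hr before ATP read; % is set by controls: 0 for no effect and ±100 for the full control effect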). As to conditions: RORgamma reporter cell line viability counter screen; series mostly up to 92.2 µM. Summed up:
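Luminescence from CellTiter-Glo after 30 min at room temperature reported cellular ATP as the cytotoxicity measure. Cells were the CHO reporter line with doxycycline-induced ROR-gamma expression, exposed to compound for 16 hr at 37 C.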

The nature of assay [20]: qHTS assay for small molecule agonists of the antioxidant response element (ARE) signaling pathway measured by Nrf2-dependant transcriptional activity - cell viability counter screen (AID 720653; active = well fitted curve in the direction sought with a large enough effect in the repeat runs; an effect the other way counts as inactive or inconclusive; note: % is set by controls: 0 for no effect and ±100 for the full control effect). As to conditions: ARE-bla HepG2 viability, CellTiter-Glo ATP luminescence, 16 h; stronger effect = lower value. In a few lines: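 ARE-bla HepG2 cells (2,000/well) rested 5 hrs at 37C/5% CO2, then exposed to compounds in DMSO for 16 hrs. Viability was read in the same wells as intracellular ATP by luminescence, 30 min at room temperature after reagent addition.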

Chain of Nuclear receptor ROR-gamma (Homo sapiens) (P51449 whole entry, looked up): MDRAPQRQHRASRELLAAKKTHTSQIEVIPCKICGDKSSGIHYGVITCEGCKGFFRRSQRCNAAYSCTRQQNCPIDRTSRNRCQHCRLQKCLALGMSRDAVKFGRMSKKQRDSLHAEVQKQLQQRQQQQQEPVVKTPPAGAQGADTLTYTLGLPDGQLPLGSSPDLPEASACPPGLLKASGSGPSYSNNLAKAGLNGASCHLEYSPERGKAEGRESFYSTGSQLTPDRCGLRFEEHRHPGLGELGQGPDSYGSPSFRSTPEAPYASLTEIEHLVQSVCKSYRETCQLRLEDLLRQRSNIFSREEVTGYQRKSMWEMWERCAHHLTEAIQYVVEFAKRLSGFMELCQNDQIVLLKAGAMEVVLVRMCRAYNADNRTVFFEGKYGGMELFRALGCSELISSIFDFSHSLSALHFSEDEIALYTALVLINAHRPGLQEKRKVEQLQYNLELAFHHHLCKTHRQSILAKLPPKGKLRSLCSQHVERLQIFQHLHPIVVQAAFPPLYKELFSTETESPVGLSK
Chain of Thyroid hormone receptor beta (Homo sapiens) (P10828 whole entry, looked up): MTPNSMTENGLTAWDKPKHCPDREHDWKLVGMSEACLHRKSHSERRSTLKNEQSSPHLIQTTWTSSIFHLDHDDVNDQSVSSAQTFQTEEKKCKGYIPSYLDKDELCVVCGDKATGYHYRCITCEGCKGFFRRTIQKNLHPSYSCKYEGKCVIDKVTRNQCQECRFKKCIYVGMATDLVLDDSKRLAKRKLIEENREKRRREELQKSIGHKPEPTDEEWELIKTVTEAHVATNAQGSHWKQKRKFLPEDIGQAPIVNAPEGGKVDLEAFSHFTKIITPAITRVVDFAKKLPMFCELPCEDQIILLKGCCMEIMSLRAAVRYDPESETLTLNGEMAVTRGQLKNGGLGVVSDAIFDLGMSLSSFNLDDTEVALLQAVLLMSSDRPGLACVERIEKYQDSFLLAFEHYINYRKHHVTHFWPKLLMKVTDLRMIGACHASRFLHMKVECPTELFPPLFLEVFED
Chain of Voltage-gated inwardly rectifying potassium channel KCNH2 (Homo sapiens) (Q12809 whole entry, looked up): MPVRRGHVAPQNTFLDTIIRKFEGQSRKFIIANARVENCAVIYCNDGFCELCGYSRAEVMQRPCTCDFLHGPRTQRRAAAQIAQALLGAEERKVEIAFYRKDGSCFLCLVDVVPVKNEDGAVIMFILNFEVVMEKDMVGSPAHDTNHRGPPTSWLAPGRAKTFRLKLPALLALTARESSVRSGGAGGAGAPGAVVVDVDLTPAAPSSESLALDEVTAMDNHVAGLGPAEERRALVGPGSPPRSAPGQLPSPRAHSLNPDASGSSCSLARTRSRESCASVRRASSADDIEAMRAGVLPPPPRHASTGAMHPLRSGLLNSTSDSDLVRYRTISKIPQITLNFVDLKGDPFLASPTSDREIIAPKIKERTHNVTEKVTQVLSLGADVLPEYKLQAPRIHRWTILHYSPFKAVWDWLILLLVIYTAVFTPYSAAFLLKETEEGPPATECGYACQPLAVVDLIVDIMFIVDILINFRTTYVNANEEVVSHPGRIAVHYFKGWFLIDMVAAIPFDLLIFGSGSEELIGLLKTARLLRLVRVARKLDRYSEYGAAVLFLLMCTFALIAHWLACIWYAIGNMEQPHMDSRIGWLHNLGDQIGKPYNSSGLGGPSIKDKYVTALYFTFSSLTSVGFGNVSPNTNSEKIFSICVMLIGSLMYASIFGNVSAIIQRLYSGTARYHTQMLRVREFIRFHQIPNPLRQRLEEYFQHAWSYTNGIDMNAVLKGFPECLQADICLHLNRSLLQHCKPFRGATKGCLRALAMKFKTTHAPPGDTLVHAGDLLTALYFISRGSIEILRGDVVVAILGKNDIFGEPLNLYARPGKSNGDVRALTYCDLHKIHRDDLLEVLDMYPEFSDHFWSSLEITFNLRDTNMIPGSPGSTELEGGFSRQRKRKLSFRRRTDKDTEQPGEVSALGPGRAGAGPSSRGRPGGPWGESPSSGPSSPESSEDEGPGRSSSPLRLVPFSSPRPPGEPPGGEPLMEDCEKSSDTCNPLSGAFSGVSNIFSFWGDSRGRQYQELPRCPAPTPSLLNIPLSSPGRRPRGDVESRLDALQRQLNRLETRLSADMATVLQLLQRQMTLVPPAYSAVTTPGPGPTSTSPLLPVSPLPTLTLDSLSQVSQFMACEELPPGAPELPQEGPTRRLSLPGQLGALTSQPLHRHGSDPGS

On to `CO[Si](CCCNCCC[Si](OC)(OC)OC)(OC)OC`, for which the max response in assay [1] was 9.17%; in assay [4], 7.72%; in assay [5] it was 10.8% (inactive); in assay [16], -5.87% (inactive); in assay [20], -1.66% (inactive). The compound was classed as inactive in assay [2], in [3] and in assay [18]. Moreover, the activity change % (negative = inhibition) in [6] is -0.795% (inactive). For the same compound, the Potency result in assay [7], in assay [8], in assay [11], in [12], in assay [13] and in [14] was “inactive” throughout. For the same compound, the Potency entry in assay [17] and in assay [19] was “inactive” each time. The activation is 0.23% (inactive) in assay [9], 0.71% (inactive) in [10] and -0.757% (inactive) in assay [15].
As for `CCCCCNCCCCC`, the max response in [1] is 1.44% and -10.1%; in assay [4], -1.51% and -1.45%; in assay [5] it was 4.32% (inactive) and 13.3% (inactive); in assay [16] it was -4.45% (inactive) and 0.112% (inactive); in [20], -0.347% (inactive) and -3.31% (inactive). In addition, the result in [2] and in assay [3] was inactive. For the same compound, the activity change % (negative = inhibition) in assay [6] is -1.69% (inactive) and -17.1% (inactive). Also, the Potency result in assay [7], in [8], in [11], in assay [12], in [13] and in assay [14] was “inactive” each time. Moreover, the Potency result in [17] and in [19] was “inactive” throughout. Also, in assay [9], the activation is -2.16% (inactive) and -1.29% (inactive).
On to `Nc1cc(Cl)c([N+](=O)[O-])cc1O`, for which the max response in [1] was -11.8%; in assay [4], -8.58%; in [5] it was -8.94% (inactive); in assay [16], -6.88% (inactive); in assay [20], -1.27% (inactive). Moreover, the outcome in assay [2] and in assay [3] was inactive. Further, the activity change % (negative = inhibition) in assay [6] was 14.2% (inactive). The Potency entry in assay [7], in assay [17] and in assay [19] was “inactive” in each case. Also, the results for the Potency in [8] and in assay [12] were 8.41 µM (active) and 33.5 µM (active), respectively. Further, the activation was -0.259% (inactive) in assay [9], 0.0071% (inactive) in [10] and 6.24% (inactive) in assay [15].
Consider `Cc1cccc([N+](=O)[O-])c1C(=O)O`, for which the max response is -20.5% in assay [1]; -4.5% in assay [4]; -0.976% (inactive) in assay [5]; 4.5% (inactive) in assay [16]; 0.554% (inactive) in assay [20]. The outcome in assay [2], in assay [3] and in assay [18] was inactive. Further, the activity change % (negative = inhibition) in assay [6] was 13.9% (inactive). Moreover, the Potency entry in assay [7], in assay [8], in assay [11], in assay [13], in assay [14] and in assay [17] was “inactive” in each case. In assay [19], the Potency result is “inactive”. The activation is -3.44% (inactive) in [9] and -0.538% (inactive) in [15].
On to `O=C1OC(=O)c2cc([N+](=O)[O-])ccc21`, for which the max response in assay [1] was 18.2%; in assay [4], 10.4%; in assay [5], 1.57% (inactive); in [16], -4.48% (inactive); in assay [20], -1.02% (inactive). The call in assay [2], in assay [3] and in [18] was inactive. Further, the activity change % (negative = inhibition) in assay [6] was 7.82% (inactive). The Potency result in [7], in [8], in [11], in assay [12], in [14] and in assay [17] was “inactive” throughout. Besides, the Potency entry in assay [19] was “inactive”. Also, the activation in assay [9] is 1.53% (inactive); in [10], -0.857% (inactive).
On to `CCOC(C)(C)C`, for which the max response in assay [1] was -2.56%; in assay [4] it was -1.08%; in [5], 3.08% (inactive); in assay [16], -4.96% (inactive); in [20], -6.47% (inactive). The outcome in assay [2], in [3] and in [18] was inactive. Further, the activity change % (negative = inhibition) in assay [6] was -6.37% (inactive). Further, the Potency entry in assay [7], in assay [8], in assay [11], in assay [12], in [13] and in assay [14] was “inactive” each time. The Potency entry in [17] and in assay [19] was “inactive” throughout. The activation was -0.539% (inactive) in assay [9], 0.0467% (inactive) in assay [10] and -0.13% (inactive) in assay [15].
